Measurements taken from the supplement of paper PMC12067093, “Discovery and optimisation of a covalent ligand for TRIM25 and its application to targeted protein ubiquitination” (Chemical Science, 2025).
The full data set covers some 21,000 targets. This sample favours those with the largest changes.

Biological target: DDX39B_Q13838_165_NCPHIVVGTPGR (UniProt Q13838)
Assay: probe-labelled cysteine peptide fold change vs DMSO (competition) (log2 fold change); higher = less target engagement (more negative = stronger competition)
Conditions: THP-1, incubation time: 4 h
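Note: competitive profiling in live THP-1 cells: cysteine peptides tagged with an iodoacetamide desthiobiotin (IA-DTB) probe, intensity after compound treatment relative to DMSO-treated cells.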

Sequence of UniProt Q13838 (Q13838 whole entry, looked up): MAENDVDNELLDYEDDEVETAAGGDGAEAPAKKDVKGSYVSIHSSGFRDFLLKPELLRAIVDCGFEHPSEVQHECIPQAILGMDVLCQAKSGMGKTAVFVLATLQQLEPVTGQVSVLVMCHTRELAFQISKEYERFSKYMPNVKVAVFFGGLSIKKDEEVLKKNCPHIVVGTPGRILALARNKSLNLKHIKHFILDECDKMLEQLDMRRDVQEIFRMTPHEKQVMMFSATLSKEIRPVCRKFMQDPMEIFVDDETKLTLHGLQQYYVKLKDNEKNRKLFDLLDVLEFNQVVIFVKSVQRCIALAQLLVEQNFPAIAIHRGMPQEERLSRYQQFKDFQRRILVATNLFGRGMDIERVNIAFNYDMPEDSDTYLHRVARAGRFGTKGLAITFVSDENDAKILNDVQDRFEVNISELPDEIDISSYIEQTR

Question: Cc1cc(C(=O)N2CCCN(C(=O)CCl)CC2)ccc1-c1ccccc1 [compound 10] was tested. Which “probe-labelled cysteine peptide fold change” value (10 µM) did it give?
Answer: 0.0169

Question: What about the “probe-labelled cysteine peptide fold change” value (50 µM) of the same compound?
Answer: 0.0264
